Several values for one entry are separate records, joined by “and”; a condition that tells them apart may be missing. Identical values can stand only once. About 4,000 (25%) of roughly 16,000 compounds were called active. Another 26% or so got no clear call; they are omitted. Calls follow the shape of the dose curve; as a rule, active = well fitted curve in the direction sought with a large enough effect; inconclusive = small, poorly fitted or top-dose-only effect, or effect the other way; inactive = no such curve, though single readings can be large or run the other way. Not all results are given here. More than one record can exist for a structure, and the calls need not agree.
Target: Cytochrome P450 2C9 (Homo sapiens) (UniProt P11712)
Sequence (P11712 whole entry, looked up): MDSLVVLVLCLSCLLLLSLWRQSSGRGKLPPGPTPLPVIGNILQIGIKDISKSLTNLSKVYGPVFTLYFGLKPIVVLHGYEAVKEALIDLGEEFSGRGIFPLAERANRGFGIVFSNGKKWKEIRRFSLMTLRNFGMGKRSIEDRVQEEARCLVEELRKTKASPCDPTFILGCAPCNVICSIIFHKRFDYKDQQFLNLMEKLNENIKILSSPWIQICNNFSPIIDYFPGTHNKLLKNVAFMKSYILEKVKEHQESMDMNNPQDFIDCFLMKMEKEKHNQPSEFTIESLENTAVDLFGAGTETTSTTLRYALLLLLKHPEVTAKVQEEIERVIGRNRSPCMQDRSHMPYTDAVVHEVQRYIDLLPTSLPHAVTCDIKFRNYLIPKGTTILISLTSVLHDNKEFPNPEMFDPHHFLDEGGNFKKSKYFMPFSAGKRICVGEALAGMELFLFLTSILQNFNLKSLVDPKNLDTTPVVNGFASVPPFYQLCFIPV
Test: Cytochrome panel assay with activity outcomes
Settings: recombinant CYP, pro-luciferin dealkylation, luminescence, p450-cyp2c9; series mostly up to 57.1 µM
% is scaled to controls: 0 for no effect and ±100 for the full control effect.

AC50, inactive:
COc1ccc(NC(=O)N2CCCC3(CCN(C(=O)c4cccn4C)CC3)C2)cc1, c1ccc2nc(C3=NCCN3)ccc2c1, O=C(NCC1CCCO1)C(c1cccnc1)N(C(=O)Cc1cccs1)c1cccnc1 (stereo not drawn), CCCS(=O)(=O)N1CCCC(C(=O)NCCN(C)Cc2ccccc2)C1 (stereo not drawn), O=C(CNCCO)N1CCc2ccccc21, C[C@H]1[C@@H](O)[C@@H](C)\C=C/C=C\C=C/C=C\C=C/C=C\C=C/[C@@H](O[C@H]2O[C@@H](C)[C@@H](O)[C@@H](N)[C@@H]2O)C[C@@H]2O[C@](O)(C[C@@H](O)C[C@@H](O)[C@@H](O)CC[C@@H](O)C[C@@H](O)CC(=O)O[C@H]1C)C[C@@H](O)[C@H]2C(=O)O (stereo in doubt), CCCC[P+](CCCC)(CCCC)Cc1ccc(NC(=O)[C@@H](Cc2ccc3ccccc3c2)NC(=NC2CCCCC2)NC2CCCCC2)cc1, O=S(=O)(/N=C(/Nc1ccc(F)cc1F)c1ccc(Cl)cc1)c1ccccc1, Cc1nc2cnc(N3CCN(C)CC3)nc2n(CCc2ccccc2)c1=O, CCOC(=O)c1cccc(C(=O)OCC)n1, Cc1ccc(S(=O)(=O)N2CCCC(C(=O)NCCCN3CCCCC3C)C2)cc1 (stereo not drawn), COc1n[nH]c2nncnc12, CCNc1ncc2nc(-c3cc(F)cc(F)c3)c(=O)n(-c3ccc(OC)cc3)c2n1, OC[C@@H]1O[C@@H](n2cnc3c(NC4CCCCC4)ncnc32)[C@@H](O)[C@H]1O, CC(C)NC[C@H](O)c1cc(O)cc(O)c1, CC(=O)OCC1=C(C(=O)O)N2C(=O)[C@@H](NC(=O)Cc3cccs3)[C@@H]2SC1, Cc1cc(NC(=O)NC(=O)c2ccc(F)cc2F)n[nH]1, CNCC[C@H](Oc1ccccc1C)c1ccccc1, CCCN1C(=O)C(NC(C)=O)c2cc(OC)ccc21 (stereo not drawn), C[N+](C)(CCCOc1ccccc1)c1ccccc1, Cc1cc(C)c2c(N=NN(C)C)[nH]nc2n1, O=c1[nH][nH]c(C(F)(F)F)c1C=Nc1ccccc1, O=C(O)CCCCCn1c(SCC(=O)N2CCCC2)nc2ccsc2c1=O, COc1cc2nc(N3CCN(C(=O)c4ccco4)CC3)nc(N)c2cc1OC, COC(=O)c1cc(OC)c(OC)cc1NC(=S)N1CCCCC1, NC(=NC1C2CC3CC(C2)CC1C3)Nc1ccc(I)cc1 (stereo not drawn), CC(C)N=C(Nc1ccc(Cl)cc1)c1cccnc1, O=C(Nc1ccccc1)N1CC2(CCN(C(=O)c3ccco3)CC2)C1, CC(C)NC[C@H](O)c1ccc(NS(C)(=O)=O)cc1, CCc1cccc2c3c([nH]c12)[C@@](CC)(CC(=O)O)OCC3, C[C@@H]1c2ccccc2CN1CC1=NCCN1, C[C@@](N)(C(=O)O)c1ccc(P(=O)(O)O)cc1

AC50, inactive and 12.6 µM (active):
CC1=C(CC(=O)O)c2cc(F)ccc2/C1=C\c1ccc(S(C)=O)cc1 (stereo not drawn)

AC50, active:
Cc1ccc2nc(SCC(=O)c3ccc4c(c3)OCO4)[nH]c2c1 5.01 µM, CC1(C)CC(=O)C(CCCN2C(=O)c3ccccc3C2=O)C(=O)C1 17.8 µM, O=C(c1cnc(N2CCN(c3ncccn3)CC2)c2ccccc12)N1CCN(c2ncccn2)CC1 6.31 µM, O=c1c(-c2cccs2)nc2cnc(N3CCNCC3)nc2n1Cc1cccs1 12.6 µM, COc1cccc(-n2ccnc2SCC(=O)Nc2nccs2)c1 11.2 µM, CCCCNC(=O)CN1C(=O)NC2(CCCc3ccccc32)C1=O (stereo not drawn) 2.24 µM, O=C(CSc1nc2ccccc2o1)NC(=O)NCc1ccccc1 7.08 µM, Cc1ccc(C(=O)NNC(=S)NC(=O)c2ccc(Cl)cc2)cc1 2 µM, CSc1nc2ccccc2cc1/C=C(\C#N)c1ccccc1 3.98 µM, O=C(N/N=C\c1cn(-c2ccccc2)nc1-c1ccccc1)c1ccc(Br)o1 1.58 µM, Cc1noc(NS(=O)(=O)c2ccc(N/C=C/C(=O)c3ccc4c(c3)OCO4)cc2)c1C 12.6 µM, CCOC(=O)N1CCC(NC(=O)c2cc(S(=O)(=O)N3CCCC3)cn2C)CC1 7.08 µM, Cc1ccc(S(=O)(=O)c2c(C)nn(C(C)(C)C)c2OC(=O)c2cccs2)cc1 3.16 µM, CCOC(=O)C(=Cc1ccc(-c2ccsc2C(=O)OC)o1)C(=O)OCC 1.26 µM, CC(C)n1nnnc1SCC(=O)NCCc1ccccc1 15.8 µM, O=C(CN1CCN(Cc2ccccc2)CC1)N1CCCc2c1c(=O)oc1ccc(O)cc21 20 µM, CCC(=O)Nc1nonc1-c1nc2ccccc2n1N(C(=O)CC)C(=O)CC 10 µM, COc1cc(NC(=O)c2ccccc2)c(OC)cc1NC(=O)CN1CCN(c2ccccn2)CC1 3.16 µM, CCOC(=O)C1C(=O)C=C(c2ccc(C)cc2)CC1c1ccco1 (stereo not drawn) 3.16 µM, CCOC(=O)C1=C(C)NC(C)=C(C(=O)OC)[C@@H]1c1cccc([N+](=O)[O-])c1 0.316 µM, Cc1ccc(C(=O)O/N=C\c2ccc(N3CCCCC3)c([N+](=O)[O-])c2)cc1 2.24 µM, CCCCNC(=O)CSc1nc2cc(OC)c(OC)cc2c(=O)n1Cc1ccc(OC)cc1 2.24 µM, CCC[C@@H]1C[C@@]1(CCC)C(NS(=O)(=O)c1cccc2cccnc12)c1ccc(Cl)cc1 (stereo partly drawn) 7.94 µM, COc1cccc(C(=O)N(Cc2ccccc2)Cc2cc3cc4c(cc3[nH]c2=O)OCCO4)c1 10 µM, CCOC(=O)c1[nH]c(C)c(C(=O)OCC(=O)N2c3ccccc3CC2C)c1C (stereo not drawn) 25.1 µM, COc1ccc(C(=O)NC(=S)NNC(=O)CCc2ccccc2)cc1 2.82 µM, COC(=O)[C@@]1(Cc2ccccc2)[C@H]2c3cc(C(=O)N4CCCC4)n(Cc4c(CO)[nH]cc(C)c4=O)c3C[C@H]2CN1C(=O)c1ccccc1 1 µM, O=c1c(-c2cc(F)cc(F)c2)nc2cncnc2n1Cc1ccccc1Cl 3.98 µM, COC(=O)[C@@]1(Cc2ccc(OC)cc2)[C@H]2c3cc(C(=O)N4CCCC4)n(Cc4ccc(Cl)c(C(F)(F)F)c4)c3C[C@H]2CN1C(=O)c1ccccc1 20 µM, N#Cc1c(-c2ccc(Cl)cc2)nc2n(c1=O)CCCS2 12.6 µM, CC1(C)Cc2ccccc2C(N/N=C/c2cccc(F)c2)=N1 14.1 µM, CCOc1ccc(-n2ccnc2SCC(=O)Nc2nnc(CC)s2)cc1 12.6 µM, N#Cc1cccc(-c2nc3cnc(Oc4cccc(Cl)c4)nc3n(C3CC3)c2=O)c1 3.16 µM, CCOC(=O)C1=C(C)NC(=O)NC1c1ccoc1 (stereo not drawn) 12.6 µM, COc1ccc(CN(C(=O)Cc2cccs2)C(C(=O)NC2CCCC2)c2ccncc2)cc1 (stereo not drawn) 5.01 µM

activity, negative = inhibition, inactive:
O=C(O)c1ccc(Oc2nc3ccccc3s2)cc1 -27% [at 11.4 µM], CC1=NNC(=S)NCCCN2CCN(CCCNC(=S)NN=C(C)C=NNC(=S)NCCCN3CCN(CCCNC(=S)NN=C1)CC3)CC2 5.77% [at 11.4 µM], c1ccc(C[n+]2cccc(-c3cc4ccccc4[nH]3)c2)cc1 -9.64% [at 11.4 µM], C[N+](C)(C)c1cc2c(nn1)Nc1ccccc1S2 -3.44% [at 11.4 µM], CN(C)c1ccc(-c2ccc3ncnc(N4CCNCC4)c3c2)cc1 6% [at 2.29 µM], C[N+](C)(C)/N=C\c1ccc(O)c(O)c1 -5.12% [at 11.4 µM], Clc1ccc(-c2nnc(-c3cccc4ccccc34)o2)cc1Cl 24% [at 11.4 µM], COc1ccccc1-c1nccc(NCc2cccnc2)n1 -15.5% [at 2.29 µM], O=C(O)[C@@H]1CCCN1Cc1cc2ccccc2c2ccccc12 -0.145% [at 11.4 µM], Clc1ccc(CSC2=NCCN2)cc1Cl 9.47% [at 11.4 µM], N=C(N)SCCCN 7.79% [at 11.4 µM], NC(N)=N/N=C(/c1ccccc1)c1ccc(O)cc1O -9.7% [at 11.4 µM], S=C(Nc1ccc2c(c1)Cc1ccccc1-2)Nc1ccc2c(c1)Cc1ccccc1-2 1.69% [at 11.4 µM], NS(=O)(=O)c1nc(S(=O)(=O)O)c2[nH]cnc2n1 -8.54% [at 11.4 µM], C[C@H]1COC(=O)[C@H](Cc2ccccc2)NC(=O)[C@@H](C)COC(=O)[C@H](Cc2ccccc2)NC1=O -8.11% [at 11.4 µM], N#Cc1cccc(-c2cncnc2-n2ccnc2)c1 12.2% [at 2.29 µM], Clc1ccccc1-c1nc(-n2ccnc2)c2ccccc2n1 -16.4% [at 2.29 µM], COc1ccc2[nH]cc(CCNc3nc(-c4ccccc4CN(C)C)nc4ccccc34)c2c1 10.1% [at 2.29 µM], CCCNC(=O)OC[C@@H]1O[C@H](CCO/N=C\[C@@H](C)[C@H](OCc2ccccc2)C(C)C)C=C[C@@H]1Oc1ccc(OC)cc1 -22.3% [at 11.4 µM], c1csc(CNc2ccnc(-c3ccoc3)n2)c1 -25.1% [at 2.29 µM], N#Cc1cccc(-c2cc(NCc3cccnc3)ncn2)c1 -26.2% [at 2.29 µM], Cc1ccc(S(=O)(=O)NC(=O)Nc2ncn[nH]2)cc1 4.99% [at 11.4 µM], CCOC(=O)N/N=C1/C[C@@H](O)[C@@H](O)[C@@H]2[C@@H]3C(=O)N([C@@H](C)c4ccccc4)C(=O)[C@H]3CC[C@H]12 27.2% [at 11.4 µM], COc1ccccc1-c1nc(N(C)C)c2ccccc2n1 -2.29% [at 2.29 µM], CCOC(=O)c1c(C)c(C)n2c1NC(=O)C2 -2.03% [at 11.4 µM]

From PubChem BioAssay AID1851 (National Center for Advancing Translational Sciences (NCATS), 2009)
